# Bioassay records as filed in PubChem BioAssay.
# Sampled rows, rich in hits. Any-hit rate of the full collection: about 1.8%.
# PI4K2A inh – inhibitors of human PI4K2A | Q9BTU6 | purified PI4K2A, ADP-Glo luminescence, 1 h; hits give low values | activity change, negative = inhibition, % at 76.9 µM | hit rate 0.13% among 420,000 | AID 1346378; in the data active = activity change below about -50%; inconclusive = mostly about -30% to -49%;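 note: -100% = wells without enzyme as full effect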
#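 PI4K2A activity was measured by ADP-Glo luminescence: enzyme (4 ug/mL stock) and phosphatidylinositol (1.2 mM stock) in Tris pH 7.5/MgCl2/EGTA/Triton X-100 buffer were reacted with ATP (300 microM stock) for one hour at ambient temperature.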
# PI5P4K alpha inh – inhibitors of human PI5P4K alpha. P48426. PI5P4Kalpha enzyme, ADP-Glo luminescence, 60 min; hits give low values. max response, %. hit rate 1.2% among 330,000; active = max response of -50% or lower; inconclusive = between -30% and -50%; inactive = -30% or higher; note: value at the top dose of about 77 µM
#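 Luminescence from ADP-Glo served as readout of PI5P4Kalpha activity in a qHTS format. Reaction: enzyme, substrate, compound, ATP at 5 microM final, 60 min at RT.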
# Akt phos inh – blocks phosphorylation of Akt. Neuro2A IGF-stimulated pAkt S473 HTRF, 20 min; hits give low values. activity change, % for hits at 50 µM. hit rate 0.32% among 360,000. AID 651550; in the data active = activity change below about -80%; inconclusive = mostly about -51% to -80%
#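 Neuro2A cells (4,500/well, DMEM with 0.5% FBS) were treated with compound at a single 50 µM final concentration, stimulated with 6 nM IGF for 20 min at 37 °C, and lysed. Phospho-Akt Ser473 was read by HTRF as 665/615 ratio ×10^4.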
# Six1-Eya2 inh – Six1/Eya2 interaction inhibition; Q15475+O00167; AlphaScreen GST-Six1/His-Eya2 binding, biochemical; hits give low values; activity change, % (concentration not given with the values); hit rate 0.56% among 360,000; AID 651725
# Target sequence (O00167 whole entry, looked up): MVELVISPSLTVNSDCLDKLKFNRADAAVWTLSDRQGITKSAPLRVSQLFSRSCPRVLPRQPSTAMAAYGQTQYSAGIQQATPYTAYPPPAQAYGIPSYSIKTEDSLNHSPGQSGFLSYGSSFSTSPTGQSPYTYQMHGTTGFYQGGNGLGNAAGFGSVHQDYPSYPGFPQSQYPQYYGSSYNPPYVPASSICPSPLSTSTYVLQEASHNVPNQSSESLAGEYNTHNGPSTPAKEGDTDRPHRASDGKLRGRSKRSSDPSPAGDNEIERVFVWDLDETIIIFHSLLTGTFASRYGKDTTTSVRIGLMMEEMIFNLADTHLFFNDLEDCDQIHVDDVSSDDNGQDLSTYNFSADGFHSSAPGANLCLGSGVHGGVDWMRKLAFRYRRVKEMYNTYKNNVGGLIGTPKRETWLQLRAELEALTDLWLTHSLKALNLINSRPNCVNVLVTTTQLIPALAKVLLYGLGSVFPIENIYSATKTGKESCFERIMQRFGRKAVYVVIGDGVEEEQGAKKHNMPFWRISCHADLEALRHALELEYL
# Target sequence (Q15475 whole entry, looked up): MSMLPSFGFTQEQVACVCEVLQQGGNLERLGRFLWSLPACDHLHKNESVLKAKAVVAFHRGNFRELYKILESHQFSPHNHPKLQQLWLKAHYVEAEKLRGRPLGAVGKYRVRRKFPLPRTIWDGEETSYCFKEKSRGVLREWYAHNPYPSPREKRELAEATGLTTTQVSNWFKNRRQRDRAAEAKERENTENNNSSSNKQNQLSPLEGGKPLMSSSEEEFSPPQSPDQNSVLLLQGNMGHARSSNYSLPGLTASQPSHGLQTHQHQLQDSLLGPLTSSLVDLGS
#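 Homogeneous AlphaScreen proximity assay pairing GST-Six1 with His-tagged Eya2 (added as 5X mix: 250 nM and 500 nM) in 50 mM Tris pH 8.0, 300 mM NaCl, 1 mM TCEP. Glutathione donor and nickel acceptor beads; 1 h, 37 °C, dark.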
# CtBP-E1A blk – CtBP/E1A binding inhibition | AlphaScreen GST-E1A/His-CtBP binding, 1536-well; hits give low values | activity change, % (test concentration not listed) | hit rate 0.49% among 340,000
#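 In 5 uL wells, 23 nL compound meets equimolar GST-E1A and His-CtBP (5X stock 125 nM each) for 2 h, 37 °C. Beads (5X, 50 ug/mL) then 1 h, 37 °C, dark.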
# ADP-Glo interf – counter-screen for PI5P4K inhibitors: ADP-Glo detection interference, no enzyme; shares compounds with PI5P4K alpha inh; ADP-Glo detection counter-screen, luciferase luminescence, no enzyme; Potency, µM (titrated, usually from 76.9 µM), without a hit: at the top dose activity change, negative = inhibition, most hits filed as inhibitors; 1,100 tested, under 10 active; AID 743285; active = well fitted curve in the direction sought with a large enough effect; inconclusive = small, poorly fitted or top-dose-only effect, or another doubt; inactive = no such curve, though single readings can be large or run the other way
# The depositor's hits bear a star; i = inactive; ? = inconclusive; / = not tested or not shown. Cut-off read from the data, not from the text of the source, unless noted: active = activity change below about -65%; inconclusive = mostly about -30% to -63%; inactive = weaker than that. Unless noted, % is set by controls: 0 for no effect and ±100 for the full control effect.
SMILES,PI4K2A inh,PI5P4K alpha inh,Akt phos inh,Six1-Eya2 inh,CtBP-E1A blk,ADP-Glo interf
O=C(Nc1cccc(S(=O)(=O)NC2=NCCC2)c1)c1cc(-c2ccco2)nc2ccccc12,?,-75*,i,?,-3,-4%
O=C(O)c1cccc(-n2cc(-c3cccc(C(F)(F)F)c3)cn2)c1,3,-62*,i,-5,/,-4%
COCCNC(=O)C(=O)NCC1OCCCN1S(=O)(=O)c1cccs1 (stereo unspecified),3,-3,i,2,1,/
CCc1nc2sc3ccccc3c(=O)c2c(=O)n1Cc1ccco1,?,-68*,i,?,-29,-5%
CCOc1cccc(C(=O)NC(=S)Nc2cccc(C)c2)c1,-4,19,i,-20,-7,/
CCn1c(SCC(=O)NC(=O)NCc2ccco2)nc2sc(C)c(C)c2c1=O,-11,-51*,i,-7,-1,1%
Cc1ccc(OCC(=O)Nc2oc(-c3ccccc3)c(-c3ccccc3)c2C#N)cc1,3,0,i,-12,-5,/
Cc1ccc(S(=O)c2ccc(NC(=O)C3CC3)cc2C#N)cc1 (stereo unspecified),-4,-63*,i,8,9,-6%
CCn1c(SCC(=O)O)nc2ccccc21,2,-8,i,17,-4,/
Cc1nc2c(nnn2Cc2ccccc2)c(=O)[nH]1,-4,-88*,i,-9,4,2%
COc1ccc(C(=O)CSc2nc(=O)n3ccc(C)cc3n2)cc1,0,?,i,-7,2,/
CC(C)c1ccc(-c2nc(N3CCCCC3)[nH]c(=O)c2C#N)cc1,7,1,i,9,7,/
Cc1ccc(C(=O)N/C(=C/c2ccco2)C(=O)Nc2cccc(C)c2)cc1,2,/,i,-11,-12,/
Cc1cccc(OCC(=O)Nc2ccc3oc(=O)ccc3c2)c1C,2,-9,i,-2,6,/
O=C(c1ccco1)N1CCC(n2nnc3ccccc32)CC1,1,/,i,1,3,/
COc1ccc(-c2cc(C(F)F)n3ncc(C(=O)n4ccnc4C)c3n2)cc1,-6,-26,i,-10,-5,3%
Cc1cccc(C2Nc3ccccc3C(=O)N2c2ccc(F)cc2)n1 (stereo unspecified),-10,1,i,-6,-15,2%
CCOc1ccc(C(=O)c2cc3ccc(O)cc3oc2=O)cc1,-1,-67*,i,2,3,0%
CCCn1c(SCC(=O)c2c(C)[nH]c(C)c2C(=O)OCC)nc2ccccc21,1,0,i,-18,-9,/
Cc1ccc(NC(c2ccc(Cl)cc2)c2nnc(-c3cccc(F)c3)o2)cc1C (stereo unspecified),0,/,/,/,/,/
Cc1cc(Br)ccc1NC(=O)CNC(=O)CSc1ncccn1,-4,4,i,1,6,/
CCOC(=O)Cc1csc(NC(=O)Cc2cccs2)n1,-3,-58*,/,0,0,0%
COc1cccc(CN(C)Cc2cc(=O)oc3c(C)c(C)ccc23)c1,-4,10,i,7,12,/
Cc1ccc(C)c(NC(=O)CSc2sc3c(O)cc(=O)[nH]c3c2C#N)c1,-12,-64*,i,-3,0,3%
Cc1noc(C)c1S(=O)(=O)N1CCC(C(=O)N2CCC(C)CC2)CC1,5,0,i,17,0,/
SMILES,PI4K2A inh,PI5P4K alpha inh,Akt phos inh,Six1-Eya2 inh,CtBP-E1A blk,ADP-Glo interf
O=C(c1cccc2ccccc12)N1CCN=C1SCc1ccc([N+](=O)[O-])cc1,-1,4,i,15,9,/
Cc1ccccc1N1CC(C(=O)Nc2nnc(SCC(=O)Nc3nccs3)s2)CC1=O (stereo unspecified),-3,?,i,-3,-2,-9%
Cc1ccnc(NC(=O)CN(C)S(=O)(=O)c2cccc3nsnc23)c1,0,-8,i,0,3,/
CCNC(=O)COC(=O)c1cc(-c2ccco2)nc2ccccc12,-9,-78*,i,0,/,3%
COc1ccc(OC)c([N+](=O)[O-])c1C(N)=O,6,-65*,i,-11,-4,-10%
O=C(c1ccc(Cl)c(S(=O)(=O)Nc2ccc(F)cc2)c1)N1CCN(c2ccccn2)CC1,-2,/,i,-2,0,/
COc1ccccc1NS(=O)(=O)c1ccc(C(=O)OCC(=O)NCc2ccco2)cc1,-24,-60*,i,-11,-4,-4%
COCCNC(=O)C1Cc2c(-c3ccc(NC(C)=O)cc3)ccnc2O1 (stereo unspecified),-3,-66*,i,6,5,2%
